Reference: PubChem BioAssay (NCI)
About 83,000 compounds went through this panel and 20% of them were active in at least one assay; those are over-represented in the sample as a whole.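 96-well plates, one dose, 48 hours. Percent growth reported; active if below 10.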 Unmarked numbers belong to inactive results. Calls of active or inactive are those of the source.

Experiments:
Test in all cases: NCI-60 one-dose screen, 48 h (100 = growth as untreated, 0 = no growth, -100 = all killed)
Details in all cases: 10 µM unless noted
HCT-15 colon = system: HCT-15 colon
HT29 colon = system: HT29 colon
SNB-75 CNS = system: SNB-75 CNS
SNB-19 CNS = system: SNB-19 CNS
U251 CNS = system: U251 CNS
PC-3 prostate = system: PC-3 prostate
SK-MEL-5 melanoma = system: SK-MEL-5 melanoma
UACC-62 melanoma = system: UACC-62 melanoma
SK-MEL-28 melanoma = system: SK-MEL-28 melanoma
LOX IMVI melanoma = system: LOX IMVI melanoma

Compound	growth (HCT-15 colon)	growth (HT29 colon)	growth (SNB-75 CNS)	growth (SNB-19 CNS)	growth (U251 CNS)	growth (PC-3 prostate)	growth (SK-MEL-5 melanoma)	growth (UACC-62 melanoma)	growth (SK-MEL-28 melanoma)	growth (LOX IMVI melanoma)
Cc1cc(Cl)nc(N(CCCNc2ccnc3cc(Cl)ccc23)Cc2ccccn2)n1	35.2%	10.2%	64.1%	66.5%	43.9%	54.2%	34.1%	55.9%	68%	–
CCCc1nc2ccccn2c1Nc1ccc(C(=O)NO)cc1	89.8%	92.7%	82.2%	85%	95.9%	83%	101%	82.7%	95.7%	–
CCn1c(Sc2nnc(Nc3ccccc3)s2)nc2c1c(=O)n(C)c(=O)n2C	97.6%	137%	101%	95%	103%	100%	99.2%	90.2%	93%	–
Cc1c(C)c2c(c(C)c1NC(=O)/C=C\C(=O)O)CCC(C)(CCCC(C)CCCC(C)CCCC(C)C)O2 (configuration not stated)	2.82% (active)	20.7%	33.2%	78.1%	60.2%	16.6%	-97.7% (active)	22.8%	-10.6% (active)	–
CCOC(=O)N1CCc2c(sc3c2C(=O)N[C@H](c2ccc(OC)cc2)N3)C1	106%	86.2%	91.7%	90%	96.7%	89.1%	99.1%	–	109%	101%
CN1CCN(c2ccc(Nc3ncc(Cl)c(NC[C@@H]4CCCO4)n3)cc2)CC1	24.3%	16%	6.49% (active)	53.9%	32.5%	30.7%	31%	–	50.9%	8.91% (active)
CC(=O)Nc1ccc(-c2cc3c(NCc4ccc(F)cc4)ncnc3s2)cc1	88.8%	102%	70.1%	57.8%	77.6%	81%	–	73%	93.5%	82.4%
COc1ccc(C2=NC(=O)NC2c2ccc(OC)cc2)cc1 (configuration not stated)	48.4%	37.2%	46.7%	58.5%	74.6%	–	63%	47.2%	72.6%	64%
C=C1C(=O)O[C@H]2[C@H]1CC/C(COC(=O)/C=C\C(=O)NCc1ccc(Cn3c(=O)sn(-c4ccc(C#N)cc4)c3=O)cc1)=C\CC[C@@]1(C)O[C@@H]21	-33.9% (active)	-13.2% (active)	-82.2% (active)	-65% (active)	-66.4% (active)	-62.4% (active)	–	-99.4% (active)	-96.2% (active)	-86.8% (active)
CN(C)CCn1cc(-c2ccc3c(Nc4ccc(CC(=O)Nc5cccc(F)c5)cc4)ncnc3c2)cn1	22.1% [30 µM]	-40.7% [30 µM] (active)	-87% [30 µM] (active)	-60% [30 µM] (active)	-52.4% [30 µM] (active)	-25.2% [30 µM] (active)	–	-81.6% [30 µM] (active)	-89.6% [30 µM] (active)	-50.2% [30 µM] (active)
C=C1C(=O)O[C@H]2[C@H]1CC/C(COC(=O)/C=C\C(=O)NCc1ccc(Cn3c(=O)sn(CCCC)c3=O)cc1)=C\CC[C@@]1(C)O[C@@H]21	-29.8% (active)	-22.2% (active)	-63.6% (active)	20.5%	-64.3% (active)	-59.7% (active)	–	–	-92.1% (active)	-83.5% (active)
OCCCCc1nccc2c1[nH]c1ccccc12	104%	94.6%	80.5%	110%	108%	–	97.5%	96.8%	111%	99.8%
CCOC(=O)c1sc(-c2ccc(OS(=O)(=O)c3ccc(C(C)(C)C)cc3)c(C=O)c2)nc1C	12.5%	19.7%	22.9%	29.7%	26%	16.2%	–	46.1%	81.9%	43.3%
O=[N+]([O-])c1cccc(/C=C/c2ccccn2)c1	42.7%	98%	58.3%	74.5%	38.4%	–	79%	86.1%	128%	102%
COc1ccc(/C=C2\COc3ccc(O)cc3C2=O)cc1OC	71.3%	19.9%	91.3%	59.5%	40.8%	64.3%	–	77.1%	97.3%	11.6%
O=C1c2cccc3c(-c4ccc(-c5nc6c7ccccc7c7ccccc7c6[nH]5)cc4)ccc(c23)C(=O)N1CCN1CCNCC1	40.9%	5.47% (active)	103%	103%	62.1%	66.6%	–	106%	119%	-55.8% (active)
CCCCOc1ccc(NC(=O)n2nc(N=NN(C)C)c3ccc(Cl)cc32)cc1	105%	98.1%	89.1%	106%	118%	88.5%	107%	–	106%	–
C=C1C(=O)O[C@H]2[C@H]1CC/C(COC(=O)/C=C/C(=O)NCc1ccc(Cn3c(=O)sn(-c4ccccc4)c3=O)cc1)=C\CC[C@@]1(C)O[C@@H]21	32.9%	-46.6% (active)	70.7%	61.8%	20.7%	57.1%	-27.8% (active)	–	-40.1% (active)	-85.2% (active)
COc1cc(/C=C/C(=O)c2ccc(Nc3nc(Nc4ccccc4)nc(Nc4ccc(Cl)cc4)n3)cc2)cc(OC)c1OC	55.8%	46.8%	57.5%	92.8%	37.4%	–	39%	59.8%	39.9%	66.5%
Cn1cc(-c2ccc3ncc(-c4ccc(CC(=O)Nc5cc(C(C)(C)C)nn5C)cc4)cc3c2)cn1	7.79% [30 µM] (active)	36.5% [30 µM]	22% [30 µM]	41.9% [30 µM]	35% [30 µM]	5.27% [30 µM] (active)	–	-33.9% [30 µM] (active)	14.5% [30 µM]	-18.4% [30 µM] (active)
CC(=O)Nc1ccc2c(c1)Cc1c(F)cccc1-2	108%	111%	73.7%	107%	107%	88.4%	–	–	117%	103%
OC(COc1cccc2ccccc12)CN1CCN(c2ccccc2)CC1 (configuration not stated)	99.6%	94%	81.8%	97.4%	95.7%	–	90.4%	98.2%	105%	92.1%
Cn1ccnc1C(=O)/C=C/c1ccc(C(=O)Nc2ccc(S(F)(F)(F)(F)F)cc2)cc1	3.65% (active)	12%	12.2%	9.4% (active)	-6.93% (active)	17.4%	–	53.5%	79.5%	-79.5% (active)
COc1ccc(Cn2cnc3cc(C(=O)Nc4cccc5ccccc45)ccc32)c(OC)c1	3.1% [30 µM] (active)	8.08% [30 µM] (active)	35.4% [30 µM]	21.5% [30 µM]	17.5% [30 µM]	17.4% [30 µM]	–	–	60.6% [30 µM]	12.1% [30 µM]
COc1ccc(OC)c(/C=C2\COc3ccc(O)c(O)c3C2=O)c1	1.18% (active)	33.7%	11.7%	33.9%	19%	26.6%	–	28.9%	48.7%	-63.1% (active)
CCN(CC)CCOc1ccc(/C(=C(\C)c2ccc(F)c(OC)c2)c2ccc(Cl)cc2)cc1	2.58% (active)	9.08% (active)	31.9%	8.37% (active)	3.13% (active)	14.8%	–	-44.8% (active)	-64.6% (active)	-94.1% (active)
O[C@H]1CO[C@H]2[C@@H]1OC[C@@H]2Oc1ccc(Nc2ccnc(Nc3ccc(O[C@H]4CO[C@H]5[C@@H]4OC[C@@H]5O)c(Cl)c3)n2)cc1Cl	26.4%	9.26% (active)	-1.57% (active)	7.59% (active)	7.71% (active)	15.7%	–	-74% (active)	20.4%	-8.35% (active)
C=C(C)[C@@H]1CC[C@]2(CO)CC[C@]3(C)[C@H](CC[C@@H]4[C@@]5(C)C=C(C#N)C(=O)C(C)(C)[C@@H]5CC[C@]43C)[C@@H]12	3.8% (active)	8.33% (active)	52.1%	18.5%	9.63% (active)	6.8% (active)	12%	–	20.9%	–
